For test [1], the target named is Death-associated protein kinase 1 (Homo sapiens) (UniProt P53355). The following applies: at 1 µM.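 Note: each value is a mean inhibition figure.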
Test [2] concerns the target T1, Serine/threonine-protein kinase DCLK2 (Homo sapiens) (UniProt Q8N568).
T1 sequence (whole entry): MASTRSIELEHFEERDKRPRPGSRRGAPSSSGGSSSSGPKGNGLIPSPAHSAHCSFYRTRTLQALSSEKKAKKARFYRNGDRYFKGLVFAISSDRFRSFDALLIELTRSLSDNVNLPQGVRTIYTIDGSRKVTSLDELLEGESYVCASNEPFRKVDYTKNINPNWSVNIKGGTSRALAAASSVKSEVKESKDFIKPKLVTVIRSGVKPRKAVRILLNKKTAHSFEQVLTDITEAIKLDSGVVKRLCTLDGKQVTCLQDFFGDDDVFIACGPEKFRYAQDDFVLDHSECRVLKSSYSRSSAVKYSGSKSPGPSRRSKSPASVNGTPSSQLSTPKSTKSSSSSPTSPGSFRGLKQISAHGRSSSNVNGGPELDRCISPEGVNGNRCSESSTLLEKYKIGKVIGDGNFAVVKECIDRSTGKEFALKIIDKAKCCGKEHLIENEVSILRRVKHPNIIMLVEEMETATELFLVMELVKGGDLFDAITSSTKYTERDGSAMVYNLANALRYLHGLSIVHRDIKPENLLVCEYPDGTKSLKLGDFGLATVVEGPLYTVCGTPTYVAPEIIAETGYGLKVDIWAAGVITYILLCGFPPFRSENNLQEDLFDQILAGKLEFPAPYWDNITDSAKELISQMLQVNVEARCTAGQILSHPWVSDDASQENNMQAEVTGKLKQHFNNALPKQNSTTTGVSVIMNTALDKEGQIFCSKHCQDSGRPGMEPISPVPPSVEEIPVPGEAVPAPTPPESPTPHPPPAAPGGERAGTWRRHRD
Particulars: at 0.1 µM.

In test [3] the target is T1, Serine/threonine-protein kinase DCLK2 (Homo sapiens). Particulars: at 1 µM.
The target of test [4] is MAP kinase-activated protein kinase 2 (Homo sapiens) (UniProt P49137). Particulars: at 0.1 µM.
Test [5] has the same target. The following applies: at 1 µM.
For test [6], the target named is MAP kinase-activated protein kinase 3 (Homo sapiens) (UniProt Q16644). The following applies: at 0.1 µM.
Sequence of MAP kinase-activated protein kinase 3 (Homo sapiens) (Q16644 whole entry, looked up): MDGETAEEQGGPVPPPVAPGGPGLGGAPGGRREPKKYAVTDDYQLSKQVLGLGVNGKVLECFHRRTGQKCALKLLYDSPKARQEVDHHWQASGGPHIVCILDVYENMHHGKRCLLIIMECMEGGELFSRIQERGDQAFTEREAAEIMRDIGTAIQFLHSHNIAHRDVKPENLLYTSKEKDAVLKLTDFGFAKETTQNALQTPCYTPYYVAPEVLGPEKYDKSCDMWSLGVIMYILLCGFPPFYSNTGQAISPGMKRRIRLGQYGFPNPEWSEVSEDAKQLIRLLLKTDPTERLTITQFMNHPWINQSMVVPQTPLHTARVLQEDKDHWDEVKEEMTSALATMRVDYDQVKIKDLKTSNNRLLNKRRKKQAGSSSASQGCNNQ
Test [7] shares this target. The following applies: at 1 µM.
The target of test [8] is Serine/threonine-protein kinase MARK1 (Homo sapiens) (UniProt Q9P0L2). Particulars: at 0.1 µM.
Sequence of Serine/threonine-protein kinase MARK1 (Homo sapiens) (Q9P0L2 whole entry, looked up): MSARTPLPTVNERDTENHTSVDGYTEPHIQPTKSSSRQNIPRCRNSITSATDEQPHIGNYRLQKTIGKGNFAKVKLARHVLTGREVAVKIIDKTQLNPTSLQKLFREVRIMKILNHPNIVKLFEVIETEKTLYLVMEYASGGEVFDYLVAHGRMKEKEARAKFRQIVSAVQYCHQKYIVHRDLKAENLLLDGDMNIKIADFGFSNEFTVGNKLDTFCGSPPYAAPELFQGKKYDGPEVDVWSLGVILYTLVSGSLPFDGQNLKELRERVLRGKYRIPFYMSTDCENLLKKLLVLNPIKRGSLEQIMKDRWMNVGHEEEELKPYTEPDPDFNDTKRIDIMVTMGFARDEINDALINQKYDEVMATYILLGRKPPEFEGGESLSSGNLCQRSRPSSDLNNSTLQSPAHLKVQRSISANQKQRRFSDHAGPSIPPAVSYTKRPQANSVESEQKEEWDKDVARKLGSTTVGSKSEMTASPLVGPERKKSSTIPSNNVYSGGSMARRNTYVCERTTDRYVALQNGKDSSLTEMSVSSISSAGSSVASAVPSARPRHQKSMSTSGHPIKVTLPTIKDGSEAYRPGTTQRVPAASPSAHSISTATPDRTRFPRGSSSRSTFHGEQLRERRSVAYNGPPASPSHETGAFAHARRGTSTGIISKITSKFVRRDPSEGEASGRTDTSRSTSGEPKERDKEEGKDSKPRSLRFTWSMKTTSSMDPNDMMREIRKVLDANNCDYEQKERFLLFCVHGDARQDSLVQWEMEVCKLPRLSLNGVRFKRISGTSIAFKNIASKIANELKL
Test [9] shares this target. Particulars: at 1 µM.
In test [10] the target is MAP/microtubule affinity-regulating kinase 3 (Homo sapiens) (UniProt P27448). Particulars: at 0.1 µM.
Sequence of MAP/microtubule affinity-regulating kinase 3 (Homo sapiens) (P27448 whole entry, looked up): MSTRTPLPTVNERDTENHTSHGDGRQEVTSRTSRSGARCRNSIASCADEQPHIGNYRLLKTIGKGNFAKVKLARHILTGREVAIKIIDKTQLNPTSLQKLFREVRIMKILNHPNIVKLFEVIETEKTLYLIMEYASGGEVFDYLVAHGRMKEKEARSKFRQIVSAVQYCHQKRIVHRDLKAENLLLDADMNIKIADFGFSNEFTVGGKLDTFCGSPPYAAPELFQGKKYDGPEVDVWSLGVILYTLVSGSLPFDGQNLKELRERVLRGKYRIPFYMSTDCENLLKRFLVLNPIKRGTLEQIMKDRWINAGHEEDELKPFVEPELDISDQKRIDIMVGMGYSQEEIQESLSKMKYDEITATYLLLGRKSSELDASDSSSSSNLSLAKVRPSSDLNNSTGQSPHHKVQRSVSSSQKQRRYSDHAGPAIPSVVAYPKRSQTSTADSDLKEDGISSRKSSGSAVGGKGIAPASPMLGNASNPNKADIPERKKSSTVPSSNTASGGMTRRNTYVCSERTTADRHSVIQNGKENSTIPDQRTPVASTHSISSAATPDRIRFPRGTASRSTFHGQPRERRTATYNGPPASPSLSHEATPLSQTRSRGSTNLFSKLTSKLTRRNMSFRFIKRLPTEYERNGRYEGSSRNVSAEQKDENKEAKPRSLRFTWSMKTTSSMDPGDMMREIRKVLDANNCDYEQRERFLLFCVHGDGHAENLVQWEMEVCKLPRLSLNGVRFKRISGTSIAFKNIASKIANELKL
Test [11] has the same target. The following applies: at 1 µM.
The target in test [12] is T2, MAP/microtubule affinity-regulating kinase 4 (Homo sapiens) (UniProt Q96L34).
T2 sequence (whole entry): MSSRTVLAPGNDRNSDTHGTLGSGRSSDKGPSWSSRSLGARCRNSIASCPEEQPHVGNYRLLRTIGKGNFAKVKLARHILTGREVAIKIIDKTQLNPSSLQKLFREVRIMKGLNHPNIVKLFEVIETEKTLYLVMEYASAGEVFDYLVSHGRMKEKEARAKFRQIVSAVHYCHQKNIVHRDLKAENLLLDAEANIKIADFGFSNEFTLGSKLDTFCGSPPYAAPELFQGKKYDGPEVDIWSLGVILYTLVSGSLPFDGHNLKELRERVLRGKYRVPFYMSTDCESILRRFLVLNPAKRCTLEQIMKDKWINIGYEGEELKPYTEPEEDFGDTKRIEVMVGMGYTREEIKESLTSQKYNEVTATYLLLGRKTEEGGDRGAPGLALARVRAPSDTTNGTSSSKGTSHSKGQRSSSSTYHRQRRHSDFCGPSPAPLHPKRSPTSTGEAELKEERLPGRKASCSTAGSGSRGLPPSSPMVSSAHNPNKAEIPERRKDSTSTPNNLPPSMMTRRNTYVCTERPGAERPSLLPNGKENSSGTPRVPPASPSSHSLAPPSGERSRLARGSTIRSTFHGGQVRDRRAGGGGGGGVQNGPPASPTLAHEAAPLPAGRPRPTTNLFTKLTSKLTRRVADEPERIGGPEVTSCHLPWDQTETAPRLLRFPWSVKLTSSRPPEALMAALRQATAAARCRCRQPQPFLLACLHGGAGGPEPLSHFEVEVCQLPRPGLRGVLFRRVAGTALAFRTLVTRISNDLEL
Particulars: at 0.1 µM.

Test [13] has as its target T2, MAP/microtubule affinity-regulating kinase 4 (Homo sapiens). Particulars: at 1 µM.
The target in test [14] is Maternal embryonic leucine zipper kinase (Homo sapiens) (UniProt Q14680). The following applies: at 0.1 µM.
Test [15] has the same target. Particulars: at 1 µM.
Test [16] has as its target MAP kinase-interacting serine/threonine-protein kinase 1 (Homo sapiens) (UniProt Q9BUB5). Particulars: at 0.1 µM.
The target is the same in test [17]. Particulars: at 1 µM.
Test [18] has as its target MAP kinase-interacting serine/threonine-protein kinase 2 (Homo sapiens) (UniProt Q9HBH9). The following applies: at 0.1 µM.
For test [19] the target is unchanged. Particulars: at 1 µM.
In test [20] the target is Serine/threonine-protein kinase MARK2 (Homo sapiens) (UniProt Q7KZI7). Particulars: at 0.1 µM.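 Note: mean percent inhibition of PAR-1Balpha kinase activity, reported from the GSK PKIS screen.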
Sequence of Serine/threonine-protein kinase MARK2 (Homo sapiens) (Q7KZI7 whole entry): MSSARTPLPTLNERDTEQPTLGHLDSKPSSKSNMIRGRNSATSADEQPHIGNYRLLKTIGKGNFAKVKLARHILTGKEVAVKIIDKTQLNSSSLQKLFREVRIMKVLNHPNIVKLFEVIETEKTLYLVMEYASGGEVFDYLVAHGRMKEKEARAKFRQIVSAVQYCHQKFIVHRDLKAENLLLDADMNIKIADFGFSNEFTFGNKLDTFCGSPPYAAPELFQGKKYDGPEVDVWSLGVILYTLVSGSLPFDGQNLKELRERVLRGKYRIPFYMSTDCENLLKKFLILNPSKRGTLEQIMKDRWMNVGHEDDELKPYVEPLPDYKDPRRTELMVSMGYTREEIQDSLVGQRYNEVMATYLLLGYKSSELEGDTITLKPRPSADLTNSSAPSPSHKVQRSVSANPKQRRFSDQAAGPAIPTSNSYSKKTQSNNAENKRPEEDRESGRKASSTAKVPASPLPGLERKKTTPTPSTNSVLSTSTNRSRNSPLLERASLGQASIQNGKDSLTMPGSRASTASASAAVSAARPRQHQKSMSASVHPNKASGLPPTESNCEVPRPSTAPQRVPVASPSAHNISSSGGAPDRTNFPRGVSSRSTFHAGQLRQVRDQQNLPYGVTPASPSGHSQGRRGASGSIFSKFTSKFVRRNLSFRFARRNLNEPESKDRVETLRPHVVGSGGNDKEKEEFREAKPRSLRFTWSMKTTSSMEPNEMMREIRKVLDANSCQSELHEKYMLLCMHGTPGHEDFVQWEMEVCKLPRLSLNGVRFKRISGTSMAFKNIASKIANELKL

Sequence of Death-associated protein kinase 1 (Homo sapiens) (P53355 whole entry, looked up): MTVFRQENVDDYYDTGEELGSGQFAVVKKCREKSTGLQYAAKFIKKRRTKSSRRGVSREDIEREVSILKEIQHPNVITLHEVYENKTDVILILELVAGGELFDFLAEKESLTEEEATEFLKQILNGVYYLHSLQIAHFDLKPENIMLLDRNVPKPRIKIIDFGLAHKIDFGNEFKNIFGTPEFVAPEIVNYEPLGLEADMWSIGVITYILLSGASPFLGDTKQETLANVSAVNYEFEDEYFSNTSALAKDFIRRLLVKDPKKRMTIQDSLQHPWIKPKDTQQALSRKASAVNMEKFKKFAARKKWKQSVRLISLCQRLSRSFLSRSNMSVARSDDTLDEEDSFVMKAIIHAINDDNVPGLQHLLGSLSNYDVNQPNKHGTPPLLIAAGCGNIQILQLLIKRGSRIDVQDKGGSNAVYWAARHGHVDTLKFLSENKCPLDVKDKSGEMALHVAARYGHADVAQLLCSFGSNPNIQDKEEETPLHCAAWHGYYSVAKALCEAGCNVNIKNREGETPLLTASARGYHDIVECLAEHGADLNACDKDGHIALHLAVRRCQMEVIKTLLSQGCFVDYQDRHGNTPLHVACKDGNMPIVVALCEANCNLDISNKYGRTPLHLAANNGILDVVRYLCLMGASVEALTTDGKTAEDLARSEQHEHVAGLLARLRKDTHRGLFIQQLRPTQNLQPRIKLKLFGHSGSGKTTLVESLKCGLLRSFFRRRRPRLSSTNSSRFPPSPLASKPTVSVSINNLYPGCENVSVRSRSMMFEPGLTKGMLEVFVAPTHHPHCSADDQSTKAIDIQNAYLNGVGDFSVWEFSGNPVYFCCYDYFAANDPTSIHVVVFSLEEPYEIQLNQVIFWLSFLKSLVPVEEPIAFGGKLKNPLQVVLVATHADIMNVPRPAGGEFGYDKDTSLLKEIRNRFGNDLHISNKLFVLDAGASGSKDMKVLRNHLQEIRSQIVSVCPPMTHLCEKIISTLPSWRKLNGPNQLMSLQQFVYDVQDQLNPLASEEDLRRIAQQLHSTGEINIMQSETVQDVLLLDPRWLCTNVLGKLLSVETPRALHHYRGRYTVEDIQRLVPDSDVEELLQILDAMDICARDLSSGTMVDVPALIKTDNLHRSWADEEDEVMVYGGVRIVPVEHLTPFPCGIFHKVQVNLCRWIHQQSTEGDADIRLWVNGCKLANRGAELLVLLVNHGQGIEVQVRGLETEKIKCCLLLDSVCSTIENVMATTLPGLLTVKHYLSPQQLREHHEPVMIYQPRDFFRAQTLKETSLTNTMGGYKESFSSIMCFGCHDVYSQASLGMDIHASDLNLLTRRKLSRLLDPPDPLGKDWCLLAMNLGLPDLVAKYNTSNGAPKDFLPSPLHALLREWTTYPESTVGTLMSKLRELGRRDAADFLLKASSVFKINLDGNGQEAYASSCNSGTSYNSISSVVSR
Sequence of MAP kinase-interacting serine/threonine-protein kinase 2 (Homo sapiens) (Q9HBH9 whole entry, looked up): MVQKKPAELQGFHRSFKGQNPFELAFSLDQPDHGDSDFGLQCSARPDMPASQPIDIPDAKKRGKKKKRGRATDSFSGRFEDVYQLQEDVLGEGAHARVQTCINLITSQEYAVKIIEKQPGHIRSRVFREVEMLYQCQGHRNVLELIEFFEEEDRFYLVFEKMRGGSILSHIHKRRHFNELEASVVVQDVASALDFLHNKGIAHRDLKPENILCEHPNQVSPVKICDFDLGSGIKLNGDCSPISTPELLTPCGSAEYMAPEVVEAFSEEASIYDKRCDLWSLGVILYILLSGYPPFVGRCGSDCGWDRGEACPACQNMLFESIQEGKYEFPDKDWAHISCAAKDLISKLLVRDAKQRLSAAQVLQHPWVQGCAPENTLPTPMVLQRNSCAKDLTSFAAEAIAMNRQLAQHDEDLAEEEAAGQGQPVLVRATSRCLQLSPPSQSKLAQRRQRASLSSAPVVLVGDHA
Sequence of MAP kinase-interacting serine/threonine-protein kinase 1 (Homo sapiens) (Q9BUB5 whole entry, looked up): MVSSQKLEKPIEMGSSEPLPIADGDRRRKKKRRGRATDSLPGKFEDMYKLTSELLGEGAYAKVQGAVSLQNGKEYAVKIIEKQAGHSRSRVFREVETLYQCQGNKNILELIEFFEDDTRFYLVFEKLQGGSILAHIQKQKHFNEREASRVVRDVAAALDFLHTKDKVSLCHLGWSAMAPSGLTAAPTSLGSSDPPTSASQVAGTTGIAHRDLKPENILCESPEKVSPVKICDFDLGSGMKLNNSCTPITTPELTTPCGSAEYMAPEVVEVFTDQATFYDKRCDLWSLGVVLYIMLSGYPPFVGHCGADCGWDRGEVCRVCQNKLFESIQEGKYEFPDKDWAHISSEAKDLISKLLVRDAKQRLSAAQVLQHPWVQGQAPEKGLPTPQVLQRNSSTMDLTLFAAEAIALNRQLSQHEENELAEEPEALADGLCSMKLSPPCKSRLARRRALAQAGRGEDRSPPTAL

Regarding `COc1cc2c(cc1Nc1nc(N3CCc4ccccc43)c3cc[nH]c3n1)N(C(=O)CN(C)C)CC2`, the inhibition (in general, the drop in the measured response relative to a control, in per cent) in test [1] was 5.32%; in test [2] it was -0.1%; in test [3] it was -1.1%; in test [4], 1.24%; in test [5], 1.57%; in [6], 1.99%. Further, the inhibition in test [7] worked out at 0.18%; in [8] it was 1.84%; in test [9], 3.15%; in test [10], 4.35%; in [11], 6.25%; in [12] it was 0.37%. The inhibition turned out to be 1.93% in [13]; 1.9% in [14]; 2.27% in test [15]; 1.09% in test [16]; 5.08% in [17]; 0.08% in test [18]. Also, the figures for the inhibition in test [19] and in test [20] were 7.67% and 1.14%, respectively.

With `CN(C)c1cc2c(Nc3ccc4nc(Cc5ccccc5)[nH]c4c3)ncnc2cn1`, the inhibition in test [1] turned out to be 7.51%; in [2], 1.19%; in [3], 1.22%; in test [4], 2.01%; in test [5], 2.85%; in test [6], 4.79%. Also, the inhibition in test [7] was found to be 4.13%; in test [8], 3.62%; in [9] it was 5.59%; in [10], 3.84%; in test [11], 5%; in test [12], 2.82%. In addition, the inhibition in [13] worked out at 3%; in [14], 6.98%; in test [15] it was 11.4%; in test [16], 3.69%; in test [17] it was 8.7%; in test [18], 0.92%. The inhibition in [19] was determined as 4.05%; in test [20] it was 0.6%.

On to `NC(=O)c1ccc(-c2nc(-c3ccccn3)c(-c3ccc4c(c3)OCO4)[nH]2)cc1`, for which the inhibition in [1] is 2.62%; in test [2] it was -0.58%; in test [3] it was -8.11%; in [4], 1.1%; in test [5], 0.74%; in [6], 3.61%. In addition, the inhibition in test [7] was found to be 5.05%; in test [8], 1.86%; in test [9], 3.27%; in [10], 2.26%; in test [11], 11%; in test [12], 1.03%. Also, the inhibition in [13] turned out to be 0.93%; in [14], 2.76%; in test [15], 2.1%; in [16], 1.26%; in test [17], 5.1%; in test [18], 1.27%. Further, the inhibition in [19] is 3.13%; in test [20], -0.01%.

With `COc1cc2ncn(-c3cc(O[C@H](C)c4ccccc4Cl)c(C(N)=O)s3)c2cc1OC`, the inhibition is -9.77% in [1]; 0.64% in test [2]; 1.35% in [3]; -0.8% in [4]; -0.71% in test [5]; -2.77% in [6]. The inhibition in test [7] was -0.41%; in [8], 5.95%; in test [9] it was 31.9%; in test [10] it was 3.47%; in test [11], 37.2%; in [12], 4.58%. Moreover, the inhibition in test [13] was found to be 32%; in test [14], 4.94%; in [15], 23.7%; in [16], 3.54%; in [17], 11.9%; in [18], 3.53%. Also, the inhibition turned out to be 11.8% in test [19] and 2.26% in [20].

Turning to `O=C1NC(=O)C(N2CCc3ccccc32)=C1c1ccc(Cl)cc1`, the inhibition in test [1] amounted to 13.8%; in test [2] it was 1.5%; in test [3], 1.94%; in test [4], 4.64%; in test [5], 5.01%; in [6], 10.4%. Moreover, the inhibition in [7] was determined as 10.3%; in [8], 3.93%; in test [9], 5.85%; in [10], 5.98%; in test [11] it was 2.11%; in [12], 3.11%. Besides, the inhibition in test [13] came to 2.16%; in test [14] it was 4.84%; in test [15], 6.67%; in [16] it was 2.34%; in test [17], 3.78%; in [18] it was 1%. Also, the inhibition is 3.38% in test [19] and 0.05% in test [20].

As to `NS(=O)(=O)c1ccc(N/N=C2\C(=O)Nc3ccc(C(=O)NCCc4c[nH]cn4)cc32)cc1`, the inhibition was determined as 12.4% in test [1]; 1.45% in test [2]; 0.59% in test [3]; 2.48% in test [4]; 2.03% in test [5]; 3.95% in test [6]. Besides, the inhibition in [7] amounted to 3.57%; in test [8], 16%; in test [9], 61.4%; in test [10] it was 8.6%; in [11], 49.1%; in [12], 11.8%. The inhibition in [13] was determined as 56.3%; in test [14] it was 82%; in test [15], 98%; in test [16] it was 2.81%; in test [17], 4.11%; in [18], 1.48%. The inhibition in test [19] amounted to 4.85%; in test [20] it was 7.88%.

`NCc1ccc(-c2nc(-c3ccc(Cl)c(O)c3)c(-c3ccncc3)[nH]2)cc1`: the inhibition is 1.16% in [1]; 3.34% in test [2]; 5.14% in test [3]; -0.41% in test [4]; -0.56% in test [5]; 15.5% in test [6]. Further, the inhibition in test [7] was determined as 30.9%; in [8], 2.03%; in test [9], 2.6%; in test [10], 0.33%; in test [11] it was 5.09%; in [12], 0.06%. Also, the inhibition in test [13] is 2.57%; in [14] it was 0.75%; in test [15], -1.02%; in [16], -2.18%; in [17] it was 6.58%; in test [18], 1.14%. Also, the inhibition in test [19] is 4.8%; in test [20] it was -0.38%.
